# Experimental data taken from PubChem BioAssay (EPA / NIEHS).
# Results filed as inconclusive are left out. Activity calls are given as the source filed them. How the source made its calls: active means hit-call score of the fitted dose curve at least 0.9, where 1 is the maximum; inconclusive means response in the unintended direction; inactive means score below 0.9.
# Legend:
# [1] = molecular target: rat Peripheral-type Benzodiazepine Receptor (PBR), Tspo (gene 24230) (UniProt P16257); assay: NVS_MP_rPBR: NovaScreen (NVS) Membrane Protein Assay for rat Peripheral-type Benzodiazepine Receptor (PBR) (AID 2283335)
# Method in brief: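 Single-concentration duplicate screening at 25 uM preceded concentration-series retesting of actives. Binding of a specific radioligand to rat kidney membrane PBR was read by filtration radiodetection after 1 h, with plate-wise positive and negative controls.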
# NCBI gene 100848466 = assay: NVS_NR_bPR: NovaScreen (NVS) Nuclear Receptor Binding Assay for bovine Progextron Receptor (PR) (AID 2283343);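 on AC50: actives lower bound radioligand signal below DMSO meaning displacement of the label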
# Method in brief: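 Scintillation counts of bound radioligand were read 18 hours after chemical addition to membranes extracted from bovine uterus. Displacement was scored as loss of signal relative to DMSO controls. Screening began at 25 uM in duplicate.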
# [2] = molecular target: bovine Estrogen Receptor (ER), ESR1 (gene 407238) (UniProt P49884); assay: NVS_NR_bER: NovaScreen (NVS) Nuclear Receptor Binding Assay for bovine Estrogen Receptor (ER) (AID 2283345);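 further: actives lower the bound radioligand count which means they displace the ER ligand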
# Method in brief: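 Bovine uterine membranes; tritiated or iodinated radioligand; competitive displacement; 18 h; scintillation read; DMSO negative control; 25 uM duplicates, then concentration series for actives.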
# [3] = molecular target: Estrogen receptor (Homo sapiens) (UniProt P03372); assay: OT_ER_ERaERa_1440: Odyssey Thera (OT) 24-hour HEK293T Protein-Complementation Assay for Estrogen Receptor-alpha/-alpha Homodimer (AID 2283349);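 further: hits raise fluorescence above DMSO for agonists and antagonists alike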
# Method in brief: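 Cells (HEK293T) carrying the fragment-tagged ERα LBD (aa 310-547) pair are treated with chemical for 24 hours. Nuclear and/or cytoplasmic fluorescence is then quantified on a laser scanning cytometer. Activity is scored as signal gain against DMSO.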
# [4] = molecular target: Estrogen receptor (Homo sapiens) (UniProt P03372); assay: OT_ER_ERaERa_0480: Odyssey Thera (OT) 8-hour HEK293T Protein-Complementation Assay for Estrogen Receptor-alpha/-alpha Homodimer (AID 2283351);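 further: rise in fluorescence from reassembled reporter fragments on ERα LBD homodimer in nucleus or whole cell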
# Method in brief: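 Read-out: fluorescence intensity rise relative to DMSO, nuclear for agonists, nuclear plus cytoplasmic for antagonists. Construct is the ERα LBD (aa 310-547) homodimer fragment-complementation pair, stably expressed in HEK293T; exposure 8 h.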
# [5] = molecular target: Estrogen receptor (Homo sapiens) (UniProt P03372); assay: NVS_NR_hER: NovaScreen (NVS) Nuclear Receptor Binding Assay for human Estrogen Receptor (ER) (AID 2283348)
# Method in brief: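 MCF7-derived receptor extract, radiolabelled ligand, competitive displacement. Read: scintillation counts at 18 h. DMSO = negative control/baseline. Primary 25 uM duplicate; follow-up concentration–response.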
# [6] = molecular target: Estrogen receptor (Homo sapiens) + Estrogen receptor beta (Homo sapiens) (UniProt P03372+Q92731); assay: OT_ER_ERaERb_0480: Odyssey Thera (OT) 8-hour HEK293T Protein-Complementation Assay for Estrogen Receptor-alpha/-beta Heterodimer (AID 2283352)
# Method in brief: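 Increase in mean fluorescence intensity, measured by laser scanning plate cytometry, reported ER-alpha/ER-beta LBD complementation in HEK293T cells after 8 h chemical exposure. DMSO served as baseline; basal signal is low, punctate and cytoplasmic.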
# [7] = molecular target: human Constitutive Androstane Receptor (CAR), NR1I3 (gene 9970) (UniProt Q14994); assay: NVS_NR_hCAR_Antagonist: NovaScreen (NVS) Nuclear Receptor Binding Assay for human Constitutive Androstane Receptor Antagonism (CAR) (AID 2283344)
# Method in brief: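 Single 25 uM duplicate primary screen, with concentration-series follow-up on actives. Cell-free binding format run in antagonist mode, TR-FRET signal taken 1 h post-dose; activity is signal loss relative to DMSO.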
# [8] = test system: guinea pig Histamine Receptor (H2), gene 100729734; assay: NVS_GPCR_gH2: NovaScreen (NVS) G Protein-Coupled Receptor Assay for guinea pig Histamine Receptor (H2) (AID 2283342)
# Method in brief: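 Guinea pig striatal membrane preparation with specific radioligand; bound counts measured by filtration and scintillation 1 h post-dosing, DMSO as baseline. Chemicals passing a 25 uM duplicate screen were titrated to a 50 uM maximum.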
# [9] = NVS_IC_rCaBTZCHL: NovaScreen (NVS) Ion Channel Assay for Calcium Channel, Type L, Benzothiazepine Site (CaBTZCHL) (AID 2283337)
# Method in brief: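 Rat cortical membrane preparation, cell-free. Radioligand displaced by test chemical; 1.5 h incubation; filtration, scintillation count. DMSO = negative control/baseline. Primary: duplicate, 25 uM; secondary: concentration series.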
# [10] = molecular target: chimpanzee Androgen Receptor (AR), AR (gene 747460) (UniProt O97775); assay: NVS_NR_cAR: NovaScreen (NVS) Nuclear Receptor Binding Assay for chimpanzee Androgen Receptor (AR) (AID 2283346);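 further: radioligand displacement from AR measured by scintillation counting in a cell-free assay; a loss of bound radioligand signal versus DMSO counts as binding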
# Method in brief: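 Radioligand binding to chimpanzee AR expressed in Sf9/Sf21 cells, cell-free, measured 72 h after dosing by lysate-based scintillation counting. Loss of signal vs DMSO; initial duplicate screen at 25 uM, actives retested in concentration series.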
# [11] = molecular target: Androgen Receptor/SRC-1 Co-activator, AR (gene 367) (UniProt P10275); assay: OT_AR_ARSRC1_0960: Odyssey Thera (OT) 16-hour HEK293T Protein-Complementation Assay for Androgen Receptor/SRC-1 Co-activator (AID 2283353);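 further: actives raise the signal above DMSO so potency reflects increased AR and SRC-1 complex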
# Method in brief: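 Readout: 488 nm nuclear-to-cytoplasmic fluorescence ratio from imaging of at least 400 cells per image, 16 h post-dose. Reporter is Venus YFP complementation between AR and SRC-1 fusions, stably expressed in HEK293T; activity scored upward relative to DMSO.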
# [12] = molecular target: Androgen Receptor/SRC-1 Co-activator, AR (gene 367) (UniProt P10275); assay: OT_AR_ARSRC1_0480: Odyssey Thera (OT) 8-hour HEK293T Protein-Complementation Assay for Androgen Receptor/SRC-1 Co-activator (AID 2283354);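 further: hits raise the complementation signal above DMSO so AC50 marks enhancers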
# Method in brief: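 Split-Venus PCA, stable HEK293T, AR/SRC-1 fusions; 8 h exposure. Readout: 488nm N/C fluorescence ratio, ≥400 cells/image; fitted upward vs DMSO baseline.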
# [13] = molecular target: Bile acid receptor (Homo sapiens) (UniProt Q96RI1); assay: NVS_NR_hFXR_Antagonist: NovaScreen (NVS) Nuclear Receptor Binding Assay for human Farnesoid X Receptor Antagonism (FXR) (AID 2283350)
# Method in brief: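 Antagonist-format time-resolved FRET binding assay with extracted human receptor protein, read 1 hour after compound addition. Compounds first screened at 25 uM in duplicate, then actives tested in concentration series, with loss of signal relative to DMSO.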
# Chain of rat Peripheral-type Benzodiazepine Receptor (PBR), Tspo (gene 24230) (P16257 whole entry, looked up): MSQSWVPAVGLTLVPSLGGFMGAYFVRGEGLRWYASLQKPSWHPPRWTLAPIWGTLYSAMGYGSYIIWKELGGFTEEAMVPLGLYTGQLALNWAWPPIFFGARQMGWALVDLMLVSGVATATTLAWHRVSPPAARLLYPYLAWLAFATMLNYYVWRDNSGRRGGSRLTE
# Chain of human Constitutive Androstane Receptor (CAR), NR1I3 (gene 9970) (Q14994 whole entry, looked up): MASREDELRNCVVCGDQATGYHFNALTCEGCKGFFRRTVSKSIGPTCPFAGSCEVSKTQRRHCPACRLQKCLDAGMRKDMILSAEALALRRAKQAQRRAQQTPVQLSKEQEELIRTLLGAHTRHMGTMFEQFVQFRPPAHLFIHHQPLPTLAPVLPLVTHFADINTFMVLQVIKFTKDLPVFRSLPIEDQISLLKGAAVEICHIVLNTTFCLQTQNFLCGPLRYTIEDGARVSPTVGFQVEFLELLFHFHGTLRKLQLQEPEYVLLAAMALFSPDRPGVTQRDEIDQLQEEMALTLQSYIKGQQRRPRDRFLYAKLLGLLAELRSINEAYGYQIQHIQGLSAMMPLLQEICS
# Chain of bovine Estrogen Receptor (ER), ESR1 (gene 407238) (P49884 whole entry, looked up): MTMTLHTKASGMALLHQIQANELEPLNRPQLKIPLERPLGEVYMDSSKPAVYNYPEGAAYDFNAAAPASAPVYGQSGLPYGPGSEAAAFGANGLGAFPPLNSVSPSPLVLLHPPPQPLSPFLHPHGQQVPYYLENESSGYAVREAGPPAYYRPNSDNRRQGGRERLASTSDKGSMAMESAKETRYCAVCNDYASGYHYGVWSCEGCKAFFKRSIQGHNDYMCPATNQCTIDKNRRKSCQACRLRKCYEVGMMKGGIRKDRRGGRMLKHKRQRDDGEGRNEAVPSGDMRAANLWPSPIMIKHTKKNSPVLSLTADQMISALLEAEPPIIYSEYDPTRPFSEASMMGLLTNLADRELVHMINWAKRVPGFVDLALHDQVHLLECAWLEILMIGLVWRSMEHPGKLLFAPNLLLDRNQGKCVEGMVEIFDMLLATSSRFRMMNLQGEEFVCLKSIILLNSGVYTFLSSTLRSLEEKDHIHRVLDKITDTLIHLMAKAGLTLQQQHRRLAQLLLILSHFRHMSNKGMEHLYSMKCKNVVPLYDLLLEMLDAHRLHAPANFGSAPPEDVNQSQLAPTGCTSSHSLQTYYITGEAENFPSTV
# Chain of Androgen Receptor/SRC-1 Co-activator, AR (gene 367) (P10275 whole entry, looked up, the tested form may be a part): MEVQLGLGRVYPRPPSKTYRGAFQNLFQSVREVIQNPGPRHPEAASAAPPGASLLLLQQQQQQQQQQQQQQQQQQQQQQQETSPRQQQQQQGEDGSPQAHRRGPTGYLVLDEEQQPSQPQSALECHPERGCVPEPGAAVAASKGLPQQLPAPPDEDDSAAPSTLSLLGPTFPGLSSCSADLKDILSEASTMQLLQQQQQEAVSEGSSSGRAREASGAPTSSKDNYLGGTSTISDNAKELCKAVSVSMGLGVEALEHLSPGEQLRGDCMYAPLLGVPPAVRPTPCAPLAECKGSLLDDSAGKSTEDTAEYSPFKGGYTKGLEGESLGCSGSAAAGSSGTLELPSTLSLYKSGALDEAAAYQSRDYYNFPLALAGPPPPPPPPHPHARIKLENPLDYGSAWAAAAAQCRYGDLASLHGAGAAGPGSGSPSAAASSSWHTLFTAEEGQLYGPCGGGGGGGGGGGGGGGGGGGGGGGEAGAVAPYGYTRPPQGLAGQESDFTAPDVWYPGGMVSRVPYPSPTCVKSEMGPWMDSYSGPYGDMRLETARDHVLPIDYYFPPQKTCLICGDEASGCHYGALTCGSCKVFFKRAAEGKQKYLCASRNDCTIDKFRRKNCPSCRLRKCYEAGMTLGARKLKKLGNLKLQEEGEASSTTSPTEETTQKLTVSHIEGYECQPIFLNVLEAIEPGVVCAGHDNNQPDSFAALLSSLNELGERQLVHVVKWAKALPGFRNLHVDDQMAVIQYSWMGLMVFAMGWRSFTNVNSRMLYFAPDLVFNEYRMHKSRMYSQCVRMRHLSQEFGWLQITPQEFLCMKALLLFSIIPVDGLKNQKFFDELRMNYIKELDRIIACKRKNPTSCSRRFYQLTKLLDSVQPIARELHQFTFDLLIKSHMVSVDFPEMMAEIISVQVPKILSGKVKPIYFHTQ
# Chain of chimpanzee Androgen Receptor (AR), AR (gene 747460) (O97775 whole entry, looked up): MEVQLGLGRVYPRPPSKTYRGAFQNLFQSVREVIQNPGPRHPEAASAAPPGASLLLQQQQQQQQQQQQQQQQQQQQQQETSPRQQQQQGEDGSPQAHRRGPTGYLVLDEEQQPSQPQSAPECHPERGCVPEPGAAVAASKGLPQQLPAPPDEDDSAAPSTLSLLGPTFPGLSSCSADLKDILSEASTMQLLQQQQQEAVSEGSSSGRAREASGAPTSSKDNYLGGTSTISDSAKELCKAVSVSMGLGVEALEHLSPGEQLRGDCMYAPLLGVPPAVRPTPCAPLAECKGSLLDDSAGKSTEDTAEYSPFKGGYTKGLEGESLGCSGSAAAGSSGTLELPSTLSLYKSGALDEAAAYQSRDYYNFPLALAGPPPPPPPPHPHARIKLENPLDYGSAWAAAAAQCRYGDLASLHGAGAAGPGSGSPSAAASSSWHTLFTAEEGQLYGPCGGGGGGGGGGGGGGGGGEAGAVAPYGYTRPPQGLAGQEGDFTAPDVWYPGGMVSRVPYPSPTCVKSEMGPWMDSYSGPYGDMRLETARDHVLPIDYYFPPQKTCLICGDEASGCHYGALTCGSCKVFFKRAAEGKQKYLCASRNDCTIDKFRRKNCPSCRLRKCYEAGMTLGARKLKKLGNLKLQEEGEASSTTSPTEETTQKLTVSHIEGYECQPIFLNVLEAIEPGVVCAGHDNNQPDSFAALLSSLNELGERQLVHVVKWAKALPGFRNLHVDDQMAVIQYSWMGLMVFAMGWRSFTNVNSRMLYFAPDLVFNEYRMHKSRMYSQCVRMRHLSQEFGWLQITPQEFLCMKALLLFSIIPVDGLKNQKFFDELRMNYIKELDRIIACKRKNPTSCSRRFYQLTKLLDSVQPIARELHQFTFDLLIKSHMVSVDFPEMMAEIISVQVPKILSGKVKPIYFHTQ
# Chain of Estrogen receptor (Homo sapiens) (P03372 whole entry, looked up, the tested form may be a part): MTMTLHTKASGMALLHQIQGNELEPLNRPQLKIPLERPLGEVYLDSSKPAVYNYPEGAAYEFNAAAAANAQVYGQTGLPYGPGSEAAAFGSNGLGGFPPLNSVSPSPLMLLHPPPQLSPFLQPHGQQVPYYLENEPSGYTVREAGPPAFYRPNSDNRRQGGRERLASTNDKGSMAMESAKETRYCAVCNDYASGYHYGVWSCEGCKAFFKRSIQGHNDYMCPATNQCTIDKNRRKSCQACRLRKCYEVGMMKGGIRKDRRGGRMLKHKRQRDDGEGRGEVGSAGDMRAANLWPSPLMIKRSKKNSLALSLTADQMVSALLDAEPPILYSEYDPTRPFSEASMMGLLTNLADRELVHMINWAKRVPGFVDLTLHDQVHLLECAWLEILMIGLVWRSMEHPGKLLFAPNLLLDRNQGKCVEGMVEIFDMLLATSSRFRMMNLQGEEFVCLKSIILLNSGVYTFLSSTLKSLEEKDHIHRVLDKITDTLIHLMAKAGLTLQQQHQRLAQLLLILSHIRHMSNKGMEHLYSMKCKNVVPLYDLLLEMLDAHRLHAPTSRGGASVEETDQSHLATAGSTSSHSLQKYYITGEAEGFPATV
# Chain of Estrogen receptor (Homo sapiens) + Estrogen receptor beta (Homo sapiens) (P03372 whole entry, looked up, the tested form may be a part): as above
# Chain of Estrogen receptor (Homo sapiens) + Estrogen receptor beta (Homo sapiens) (Q92731 whole entry, looked up, the tested form may be a part): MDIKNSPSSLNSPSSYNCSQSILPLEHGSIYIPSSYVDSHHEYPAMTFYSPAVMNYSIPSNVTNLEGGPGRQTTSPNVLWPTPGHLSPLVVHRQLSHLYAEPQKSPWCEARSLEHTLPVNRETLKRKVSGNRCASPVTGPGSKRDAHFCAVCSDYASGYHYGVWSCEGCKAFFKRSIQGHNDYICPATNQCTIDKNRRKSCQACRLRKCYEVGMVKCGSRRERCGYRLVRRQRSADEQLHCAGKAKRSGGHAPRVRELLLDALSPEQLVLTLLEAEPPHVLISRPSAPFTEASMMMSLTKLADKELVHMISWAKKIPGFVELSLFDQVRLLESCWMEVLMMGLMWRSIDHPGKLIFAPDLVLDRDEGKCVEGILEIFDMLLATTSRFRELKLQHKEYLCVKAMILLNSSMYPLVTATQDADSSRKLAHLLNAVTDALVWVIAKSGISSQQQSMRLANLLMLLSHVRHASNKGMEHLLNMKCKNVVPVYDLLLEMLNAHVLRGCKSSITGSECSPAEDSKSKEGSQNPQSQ
# Chain of Bile acid receptor (Homo sapiens) (Q96RI1 whole entry, looked up): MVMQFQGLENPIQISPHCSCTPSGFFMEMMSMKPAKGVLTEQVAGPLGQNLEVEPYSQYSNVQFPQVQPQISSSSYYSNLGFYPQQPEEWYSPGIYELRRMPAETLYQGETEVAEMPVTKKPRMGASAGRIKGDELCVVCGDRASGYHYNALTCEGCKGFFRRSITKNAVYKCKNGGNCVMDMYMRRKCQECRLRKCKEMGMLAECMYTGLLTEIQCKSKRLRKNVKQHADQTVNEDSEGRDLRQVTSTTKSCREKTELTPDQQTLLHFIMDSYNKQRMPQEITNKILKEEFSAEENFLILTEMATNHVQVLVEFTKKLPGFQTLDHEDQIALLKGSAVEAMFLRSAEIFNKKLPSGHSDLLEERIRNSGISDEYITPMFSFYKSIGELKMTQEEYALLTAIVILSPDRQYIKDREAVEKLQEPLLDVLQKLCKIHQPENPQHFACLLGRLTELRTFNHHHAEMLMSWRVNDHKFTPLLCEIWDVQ
smiles,measurement,setting,value
N#Cc1c[nH]cc1-c1cccc2c1OC(F)(F)O2,outcome,[1],inactive
same,outcome,NCBI gene 100848466,inactive
same,outcome,[2],inactive
same,AC50,[3],31 µM (active)
same,outcome,[4],inactive
Cc1c(COC(=O)[C@@H]2[C@H](/C=C(\Cl)C(F)(F)F)C2(C)C)cccc1-c1ccccc1,outcome,[1],inactive
same,outcome,[5],inactive
same,outcome,[3],inactive
same,outcome,[4],inactive
same,outcome,[6],inactive
CCN(CC)c1nc(C)cc(OP(=S)(OC)OC)n1,AC50,[1],0.467 µM (active)
same,AC50,NCBI gene 100848466,18.5 µM (active)
same,outcome,[5],inactive
same,outcome,[3],inactive
same,outcome,[4],inactive
same,AC50,[6],19.9 µM (active)
CC(C)NC(=O)N1CC(=O)N(c2cc(Cl)cc(Cl)c2)C1=O,AC50,[1],13.3 µM (active)
same,outcome,[7],inactive
same,outcome,[3],inactive
same,outcome,[4],inactive
CNC(=O)Oc1cccc2ccccc12,AC50,[1],25 µM (active)
same,outcome,[7],inactive
same,outcome,[5],inactive
same,outcome,[3],inactive
same,outcome,[4],inactive
O=C(Nc1ccccc1-c1ccc(Cl)cc1)c1cccnc1Cl,outcome,[1],inactive
same,outcome,[3],inactive
same,outcome,[4],inactive
same,outcome,[6],inactive
CCNP(=S)(OC)O/C(C)=C/C(=O)OC(C)C (stereo unspecified),AC50,[1],11.8 µM (active)
same,AC50,[8],16.1 µM (active)
same,outcome,[3],inactive
same,outcome,[4],inactive
CCCCC(C#N)(Cn1cncn1)c1ccc(Cl)cc1 (stereo unspecified),AC50,[1],12.5 µM (active)
same,outcome,[9],inactive
same,AC50,[8],29.7 µM (active)
same,outcome,NCBI gene 100848466,inactive
same,outcome,[7],inactive
same,outcome,[2],inactive
same,outcome,[5],inactive
same,outcome,[3],inactive
same,outcome,[4],inactive
CCCCOCN(C(=O)CCl)c1c(CC)cccc1CC,AC50,[1],1.65 µM (active)
same,AC50,[7],14.6 µM (active)
same,outcome,[10],inactive
same,outcome,[3],inactive
same,outcome,[4],inactive
same,AC50,[11],21.8 µM (active)
same,AC50,[12],50 µM (active)
COC(=O)c1c(C(F)F)nc(C(F)(F)F)c(C2=NCCS2)c1CC(C)C,AC50,[1],0.484 µM (active)
same,outcome,NCBI gene 100848466,inactive
same,outcome,[7],inactive
same,outcome,[3],inactive
same,outcome,[4],inactive
same,AC50,[6],17.2 µM (active)
same,outcome,[11],inactive
same,outcome,[12],inactive
O=C1C2CC=CCC2C(=O)N1SC(Cl)(Cl)Cl (stereo unspecified),outcome,[1],inactive
same,outcome,NCBI gene 100848466,inactive
same,outcome,[7],inactive
same,outcome,[3],inactive
same,outcome,[4],inactive
same,outcome,[6],inactive
CC(C)(C)C(=O)C(Oc1ccc(Cl)cc1)n1cncn1 (stereo unspecified),AC50,[1],2.37 µM (active)
same,outcome,[8],inactive
same,outcome,NCBI gene 100848466,inactive
same,outcome,[7],inactive
same,outcome,[2],inactive
same,AC50,[10],19.6 µM (active)
same,outcome,[5],inactive
same,outcome,[3],inactive
same,outcome,[4],inactive
same,outcome,[6],inactive
CSC(=O)c1c(C(F)F)nc(C(F)(F)F)c(C(=O)SC)c1CC(C)C,outcome,[8],inactive
same,AC50,[3],47.1 µM (active)
same,outcome,[4],inactive
same,AC50,[6],31.9 µM (active)
COP(=S)(OC)Oc1ccc([N+](=O)[O-])c(C)c1,outcome,[1],inactive
same,AC50,NCBI gene 100848466,14.8 µM (active)
same,outcome,[7],inactive
same,outcome,[2],inactive
same,AC50,[10],5.29 µM (active)
same,outcome,[3],inactive
same,outcome,[13],inactive
same,outcome,[4],inactive
same,outcome,[6],inactive
